In the library only some 6.7% were active in any assay of this set; here they are far more common.
KB-3-1 cytotox: qHTS assay for MDR1-selective chemotherapeutics: Primary screen using the parental adenocarcinoma cell KB-3-1 | KB-3-1 viability, CellTiter-Glo ATP luminescence, 72 h | Potency, µM (top dose mostly 46.1 µM), usual class: cytotoxic | hit rate 1.4% among 400,000; note: nearly all actives have a fitted effect of over 60% in size
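Screening of KB-3-1 cells (DMEM, 10% FBS, phenol-red free) ran from lowest to highest compound concentration; after 72 h at 37 °C viability was read luminescently and curves fitted.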
PINK1 modulator: A Quantitative High throughput Screen to Identify Chemical Modulators of PINK1 Expression. hit rate 0.2% among 410,000. PINK1 immunofluorescence, high-content cytometry, 24 h. Potency, µM (series often up to 76.6 µM), usual class: activators; active = well fitted activation curve with a large enough effect; inconclusive = small, poorly fitted or top-dose-only effect; cell line not stated here; note: nearly all actives have a fitted effect of over 65% in size
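Decision-based qHTS: stable cells, 24 h exposure to five compound concentrations, CCCP as control. Fixed cells stained for PINK1 plus nuclear, mitochondrial and cell markers, cytometer read.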
SW480 rerep: A quantitative high throughput screen for small molecules that induce DNA re-replication in SW480 colon adenocarcinoma cells; SW480 DNA re-replication, Hoechst DNA content imaging, 48 h; Potency, µM (doses to about 46.1 µM), hits mostly activators; hit rate 1.8% among 340,000; note: nearly all actives have a fitted effect of over 55% in size
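250 cells/well; 23 nL cpd via pin tool; 48 hr, 37 C, 5% CO2; Hoechst 40 min; imager read of total nuclear intensity, ex 405/em 500-530 nm.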
MCF10A rereplic: A quantitative high throughput screen for small molecules that induce DNA re-replication in MCF 10a normal breast cells; hit rate 2.9% among 350,000; Potency, µM (series often up to 46.1 µM), most hits filed as activators; MCF 10A DNA re-replication, Hoechst nuclear intensity, 48 h; note: nearly all actives have a fitted effect of over 50% in size
KB-V1 MDR tox: qHTS assay for MDR1-selective chemotherapeutics: Primary screen using the drug-selected MDR subline cells KB-V1; KB-V1 MDR cells viability, CellTiter-Glo, 72 h; hit rate 3.4% among 400,000; AID 1347076, 2019; Potency, µM (doses to about 46.1 µM), hits mostly cytotoxic; note: nearly all actives have a fitted effect of over 60% in size
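qHTS viability screen in drug-selected KB-V1 MDR cells: 72 h compound treatment at 37 degrees C, ATP luminescence end point.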
Of the large screens only hits and unclear results are named; the others gave an inactive call. Unless noted, calls come from the whole dose curve; as a rule, active = well fitted curve in the direction sought with a large enough effect; inconclusive = small, poorly fitted or top-dose-only effect, or another doubt; inactive = no such curve, though single readings can be large; an effect the other way counts as inactive or inconclusive.

CCN1C(=O)/C(=C\c2ccncc2)SC1=Nc1ccc(C)c(C)c1	KB-3-1 cytotox inconclusive, MCF10A rereplic inconclusive, KB-V1 MDR tox 14.6µM
COc1cc(N=Nc2ccc3ccccc3c2)ccc1O	MCF10A rereplic inconclusive
Cc1ccc(-n2c(C)cc(C(=O)COC(=O)C3=NNC(=O)CC3)c2C)cc1	KB-3-1 cytotox inconclusive, KB-V1 MDR tox inconclusive
CCOc1ccc2nc(NCCNC(=S)NCCCN(C)C)c(C#N)cc2c1	SW480 rerep 16µM, MCF10A rereplic 12µM
Cc1ccc(F)cc1C(=O)N1CCCCC1c1cc(C(=O)NC(C)C)no1 (stereo not drawn)	none (no result: SW480 rerep, MCF10A rereplic)
CC(C)(C)c1ccc(NC(=O)c2cc(C3CCCN(S(=O)(=O)c4cccc5cccnc45)C3)on2)cc1 (stereo not drawn)	KB-3-1 cytotox inconclusive, KB-V1 MDR tox 23µM (no result: SW480 rerep, MCF10A rereplic)
CSc1ccc(OC2CCN(Cc3ccccc3)CC2)cc1	PINK1 modulator inconclusive, SW480 rerep inconclusive, MCF10A rereplic inconclusive, KB-V1 MDR tox 16.4µM
CCN(CC)C(c1ccc(F)cc1)c1nnnn1C1CCCCC1 (stereo not drawn)	none (no result: PINK1 modulator)
COc1cc(C=C2CN(C)C(=O)C2=O)ccc1O	none (no result: SW480 rerep, MCF10A rereplic)
Cc1cc(-c2ccc(C)c(S(=O)(=O)NCC3CCN(Cc4ccc(F)cc4)CC3)c2)on1	KB-3-1 cytotox inconclusive, SW480 rerep 2.9µM
Cc1nn(-c2nc3ccccc3[nH]2)c(N)c1-c1ccc(Cl)cc1	KB-3-1 cytotox inconclusive, SW480 rerep inconclusive, MCF10A rereplic inconclusive, KB-V1 MDR tox 18µM
COC(=O)c1c(C)[nH]c(C(=O)C(C)OC(=O)C2CC2)c1C (stereo not drawn)	KB-3-1 cytotox inconclusive, KB-V1 MDR tox 12µM
CC1(C)CC(NC(=O)c2coc(=O)c(Br)c2)CC(C)(C)N1	KB-3-1 cytotox 16.4µM, SW480 rerep inconclusive, MCF10A rereplic 18.4µM
Cc1ccc(C(=O)Nc2ccc(S(=O)(=O)N3CCc4ccccc4C3)cc2)o1	KB-V1 MDR tox 15µM
CN(Cc1nc2ccccc2c(=O)[nH]1)Cc1nc2ccsc2c(=O)[nH]1	SW480 rerep 21µM
Cc1cccc(Cn2c(=O)n(Cc3ccccc3)c(=O)c3c2c2cc(C)ccc2n3C)c1	none (no result: SW480 rerep, MCF10A rereplic)
Cc1c(NC(=O)c2ccc(S(=O)(=O)Nc3ccccc3F)cc2)c(=O)n(-c2ccccc2)n1C	none (no result: KB-3-1 cytotox, KB-V1 MDR tox)
O=c1c2ccccc2nc(/C=C/c2ccccc2)n1CCc1ccccc1	none
O=C(NCCN1CCOCC1)c1noc2c1CCc1ccccc1-2	KB-V1 MDR tox 11.6µM
CCc1ccc(N2CC(C(=O)Nc3ccc(OC)c(S(=O)(=O)N4CCOCC4)c3)CC2=O)cc1 (stereo not drawn)	none (no result: SW480 rerep, MCF10A rereplic)
CC(=O)Nc1ccc(/C=C/c2ccccn2)cc1	KB-3-1 cytotox inconclusive (no result: PINK1 modulator, SW480 rerep, MCF10A rereplic)
CC(C)C(NS(=O)(=O)c1c(Cl)cccc1Cl)C(=O)OCC(=O)c1c[nH]c2ccccc12 (stereo not drawn)	KB-V1 MDR tox 20.6µM (no result: SW480 rerep)
C(COC1CC2CC1C1C2CC2OC21)OC1CC2CC1C1C2CC2OC21 (stereo not drawn)	MCF10A rereplic inconclusive, KB-V1 MDR tox 20.6µM
O=C(NCc1ccc(F)c(F)c1)C1Cc2c(-c3ccc4c(c3)OCO4)ccnc2O1 (stereo not drawn)	KB-3-1 cytotox 8.2µM, KB-V1 MDR tox 4.1µM (no result: SW480 rerep, MCF10A rereplic)
C=CCSc1nnc(CSc2nc3sc4c(c3c(=O)[nH]2)CCCC4)n1-c1ccccc1	SW480 rerep inconclusive, MCF10A rereplic inconclusive, KB-V1 MDR tox 20.6µM
Cc1cccc(N/C=C/c2onc(C)c2[N+](=O)[O-])c1	KB-3-1 cytotox inconclusive
COc1ccc(-c2nc3sc(CCNC(=O)Cc4ccccc4)c(C)n3n2)cc1	none (no result: KB-3-1 cytotox, SW480 rerep, MCF10A rereplic, KB-V1 MDR tox)
COc1ccc(-c2cc(C(=O)N3CCC3)c3ccccc3n2)cc1OC	KB-3-1 cytotox inconclusive, KB-V1 MDR tox inconclusive
O=C(NCc1ccccc1Cl)c1ccc2c(c1)nnn2C1CCCC1	none (no result: SW480 rerep, MCF10A rereplic)
Cc1nn(Cc2ccc(C(=O)Nc3ccc(C(=O)OC(C)C)cc3)o2)c(C)c1Cl	MCF10A rereplic inconclusive, KB-V1 MDR tox 23.1µM
Clc1ccc(SCCCCN2CCNCC2)cc1	SW480 rerep inconclusive, MCF10A rereplic 2.91µM
Cc1ccc(CSc2nnc(-c3cccs3)n2C)cc1	none (no result: PINK1 modulator)
Cc1cc2c(cc1S(=O)(=O)NCc1ccc(F)cc1)n(C)c(=O)c(=O)n2C	none (no result: SW480 rerep, MCF10A rereplic)

Compound activity as filed in PubChem.
